Source: PubChem BioAssay (National Center for Advancing Translational Sciences (NCATS))
Only some compounds are listed: those with a hit (about 2.9% of all), similar ones and a draw of the others.
SNCA viab count – GF-AFC viability counterscreen for inhibitors of alpha-synuclein gene (SNCA) expression | HEK-293-SNCA-luc viability, GF-AFC fluorescence, 24 h | Potency, µM (highest dose often 57.1 µM), without a hit: top-dose activity change, negative = cytotoxicity, actives largely listed as cytotoxic | hit rate 0.12% among 150,000;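 note: potency is the fitted concentration of half-maximal effect; 0% = DMSO-treated cells and -100% = medium-only wells without cells; nearly all actives have a fitted effect of over 30% in size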
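Cytotoxicity counterscreen: after 24 h compound treatment of genome-edited SNCA-luciferase HEK-293 cells, live-cell protease substrate GF-AFC read by fluorescence after 30 min; activity scaled between DMSO (0%) and medium-only (-100%), curves Hill-fitted.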
IP6K1 inh – Primary qHTS assay for small molecule inhibitors of Inositol hexaphosphate kinase 1 (IP6K1); Inositol hexakisphosphate kinase 1 (Homo sapiens), Q92551; IP6K1 kinase, ADP-Glo luminescence, 2 h; hits give low values; activity change, % (series mostly up to about 58 µM); hit rate 0.81% among 140,000; AID 1645851, 2021; in the data active = activity change below about -25%; note: % is set by controls: 0 for no effect and ±100 for the full control effect
Target sequence (Q92551 whole entry, looked up): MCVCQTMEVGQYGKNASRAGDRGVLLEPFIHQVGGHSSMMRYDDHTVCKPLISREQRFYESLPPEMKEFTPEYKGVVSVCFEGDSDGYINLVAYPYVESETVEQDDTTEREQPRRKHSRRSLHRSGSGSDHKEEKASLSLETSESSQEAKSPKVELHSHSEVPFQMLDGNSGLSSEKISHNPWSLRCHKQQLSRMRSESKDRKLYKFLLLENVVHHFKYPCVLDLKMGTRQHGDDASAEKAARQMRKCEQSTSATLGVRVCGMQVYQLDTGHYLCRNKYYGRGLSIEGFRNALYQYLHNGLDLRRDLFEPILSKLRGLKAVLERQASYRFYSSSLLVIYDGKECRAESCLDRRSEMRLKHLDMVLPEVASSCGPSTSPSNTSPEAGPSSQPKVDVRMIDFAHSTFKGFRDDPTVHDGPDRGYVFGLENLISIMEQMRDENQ
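ADP-Glo luminescence measures ADP made by human IP6K1 during a 2 h RT reaction with ATP/IP6 (mix at 1.3 mM/130 uM); top library doses 57.5 and 19.1 uM final.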
KDM5B inh – Primary screen for KDM5B Histone Demethylases FDH-coupled qHTS; KDM5B demethylase, FDH-coupled NADH fluorescence (FDH is formaldehyde dehydrogenase); Potency, µM (highest dose often 57.7 µM), hits mostly inhibitors; hit rate 2.6% among 220,000; AID 1347165, 2019; note: potency is the fitted concentration of half-maximal effect; 0% is about no effect; nearly all actives have a fitted effect of over 70% in size
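Compound dilutions met 200 nM (final) KDM5BΔAP for 10 min at room temperature before substrate addition. The substrate mix held 12.5 µM H3K4me3 with cofactors 25 µM α-ketoglutarate and 50 µM Fe²⁺. NADH signal gain over 30 min defined activity.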
SNCA expr inhib – Primary qHTS assay for inhibitors of alpha-synuclein gene (SNCA) expression; AID 1671194, 2021; hit rate 0.17% among 140,000; HEK-293 SNCA-luciferase knock-in, luminescence, 24 h; Potency, µM (series often up to 57.2 µM), for the others: at the top dose activity change, negative = inhibition, most hits filed as inhibitors;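 note: potency is the fitted concentration of half-maximal effect; plate controls were DMSO cells for no effect and cell-free wells for full effect; nearly all actives have a fitted effect of over 45% in size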
* hit, by the source's call; i = inactive; ? = inconclusive; / = no result shown; [ ] = dose if it differs, or a comment. Unless noted, calls come from the whole dose curve; as a rule, active = well fitted curve in the direction sought with a large enough effect; inconclusive = small, poorly fitted or top-dose-only effect, or another doubt; inactive = no such curve, though single readings can be large; an effect the other way counts as inactive or inconclusive.

SMILES	SNCA viab count	IP6K1 inh	KDM5B inh	SNCA expr inhib
Cc1ccc(-c2c(C(=O)CCl)n(CCCO)c3ncnc(N)c23)cc1	23.8µM*	10.7	/	/
CC(C)[C@@](C)(O)[C@@H]1CN(c2nc(-c3[nH]nc4ncccc34)c(F)cc2Cl)CCN1	29.9µM*	-4.2	/	/
CN(Cc1cccnc1)c1ccc(-c2nc(COc3ccccc3)no2)cn1	-11.4%	15.0	35.5µM*	30.5%
O=C(c1ccccn1)N1CCN(Cc2ccc(=O)n(CC3CC3)c2)CC1	2.0%	1.1	15.8µM*	20.1%
C=CCOc1c(OC)ccc2c1CN(CC1CC1)C(=O)CCN2CC(O)COc1ccc(OC)cc1 (centres undefined)	/	-6.8	/	/
COc1ccccc1-c1cc(C(=O)NCc2ccc(F)cc2)c2cnn(C)c2n1	-3.4%	-3.6	89.1µM*	-18.6%
COC(=O)[C@@H]1Cc2c([nH]c3ccccc23)[C@H]2C[C@@H](NCc3cccnc3)C[C@@H](c3ccc(OC(F)(F)F)cc3)N21	2.3%	-17.1	?	0.2%
Cc1noc(-c2ccn3c(CNC(=O)c4ccc(C)c(F)c4)nnc3c2)n1	-10.8%	13.2	3.55µM*	0.2%
COCCn1c(SCc2ccc(Cl)cc2Cl)nnc1-c1ccncc1	/	/	i	/
CC(C)(CC(=O)O)CC(=O)N[C@H]1C[C@H]2C(=O)Nc3ccc(/C=C/c4ccccc4)cc3C(=O)N2C1	6.5%	-13.8	28.2µM*	0.5%
COCCOCc1ccc(CC2CCN(C(=O)c3ccc(OC)cc3OC)CC2)cc1	-0.6%	0.3	/	-20.6%
N#Cc1ccc(CN2CCCCCCNC(=O)[C@@H]3C[C@@H](C(=O)NCCc4cnc[nH]4)C[C@@H]32)cc1	0.4%	-0.2	20µM*	-9.8%
CC1(c2ccccc2)N(Cc2ccccc2C#N)C(=O)OC12CCN(Cc1c[nH]c3ccccc13)CC2 (centres undefined)	-25.4%	-10.3	?	?
O=C(c1ccccc1)N1CCC2(CC1)CC(N(Cc1ccc(F)cc1)C1CC1)CCO2 (centres undefined)	-7.9%	-2.5	i	-7.8%
COc1cccc(-c2ccc(C(=O)NCCNC(=O)C3CC3)cc2)c1	/	-11.3	/	/
Cc1noc([C@@H]2CN(C(=O)c3ccc4cc[nH]c4c3)C[C@H]2CO)n1	-5.1%	-5.0	25.1µM*	5.7%
O=C(Nc1ccc(Cl)cc1Cl)c1cc2cccnn2n1	5.7%[87.6 µM]	-10.3	i	?
c1cc(-c2noc([C@@H]3Cc4nc[nH]c4CN3CC3CCCCC3)n2)ccn1	-7.2%[87.6 µM]	3.1	35.5µM*	9.1%[87.6 µM]
O=C(NCc1ccnc2[nH]ccc12)c1cncc(Br)c1	12.0%[87.6 µM]	1.3	i	25.8%[87.6 µM]
Cn1ncc2c(C(=O)NC3CCOC3)cc(-c3cccc(C(F)(F)F)c3)nc21 (centres undefined)	/	3.2	/	/
CC(=O)Nc1cccc(-c2nc(N3CCOCC3)cc3c2CN(Cc2cnn(C)c2)C3=O)c1	14.4%	18.1	28.2µM*	16.1%
O=S(=O)(Nc1nc2ccccc2nc1Nc1ccc2c(c1)OCO2)c1ccc(Cl)cc1	/	/	i	/
Cc1nn(-c2ccccc2)c2c1C(C)N(C1CCN(C(=O)c3ccc(F)cc3)C1)C2=O (centres undefined)	/	-2.6	/	/
CC(=O)N1CCC(Nc2ncccc2-c2cc(-c3ccccc3)nc3c(C)noc23)CC1	-15.5%[87.6 µM]	-16.4	20µM*	-21.0%[87.6 µM]
Cc1cccc(C(=O)Oc2ccc(C3(c4ccc(OC(=O)c5cccc(C)c5)cc4)OC(=O)c4ccccc43)cc2)c1	/	/	i	/
SMILES	SNCA viab count	IP6K1 inh	KDM5B inh	SNCA expr inhib
CCNC(=O)O[C@@H]1CO[C@H]2[C@@H]1OC[C@@H]2Nc1nccc(-c2cccs2)n1	-8.0%[87.6 µM]	-6.9	28.2µM*	3.1%[87.6 µM]
Cc1cc(C(=O)N2CCCC3(C2)Nc2cccnc2NC3=NCc2ccccc2)nn1C (centres undefined)	-0.4%	0.0	?	16.1%
CCc1ccccc1N1CC(c2nc3ccccc3n2CCCCOc2ccccc2OC)CC1=O (centres undefined)	2.4%	-12.7	?	21.5%
O=C1CSc2ccc(C(=O)NC3CCCCC3)cc2N1	/	/	i	/
O=C(N[C@H](c1cccs1)C1CC(O)C1)c1cccc(-n2cccn2)c1 (some centres undefined)	1.3%	-14.2	i	2.9%
Cc1ccc(C(=O)c2c(C)c(CCC#N)n3ccccc23)cc1C	/	/	i	/
COc1ccc(-c2ccc3c(c2)C(=O)N2CC[C@H](NC(=O)c4cccs4)[C@H]2C(=O)N3)c(OC)c1	-7.3%	0.1	28.2µM*	-14.9%
O=C(NC1CCCN(c2ccnc3ccnn23)C1)c1ccc(C(F)(F)F)cc1 (centres undefined)	-17.1%	19.3	/	-17.1%
COCCNC(=O)Cc1c[nH]c2ncc(-c3ccccc3C)cc12	0.6%[87.6 µM]	-17.8	?	-0.1%[87.6 µM]
COC(=O)c1ccc(CNC(=O)C2Cc3ccc(C)cc3S2)cc1 (centres undefined)	/	/	i	/
COCCN(C)C(=O)C1(C)CN(Cc2ccccc2)Cc2ccc(NCC(C)C)nc21 (centres undefined)	?	28.4	31.6µM*	?
Cc1ccsc1CN1CCC(Oc2ccccc2-c2nc(-c3ccncc3)no2)C1 (centres undefined)	-12.9%	-7.4	?	60.6%
O=C(O)Cn1ccc2cc(OCCc3cccc(-c4ccccc4F)c3)cnc21	-1.1%[87.6 µM]	-11.6	31.6µM*	-6.7%[87.6 µM]
CC(C)Cc1cc(C(=O)N[C@H](C2CCNCC2)C2CC(O)C2)nc(N)n1 (some centres undefined)	5.9%	14.0	22.4µM*	-11.1%
COCCNC(=O)c1nc(-c2cccc(C(F)(F)F)c2)c2ccccn12	11.1%	8.2	15.8µM*	6.8%
COc1cc(-c2onc(C)c2C(=O)NCc2cccc(F)c2F)cc(OC)c1OC	-15.4%	-7.3	31.6µM*	9.2%
O=C(CCc1ncc(-c2ccc(F)cc2)o1)N1CCN(c2ccc([N+](=O)[O-])cc2)CC1	/	/	i	/
Cc1ccc(-c2nc(CNC(=O)[C@@H]3CCC[C@H](N)C3)[nH]c2-c2ccccn2)cc1	-3.7%	-9.2	28.2µM*	58.5%
Cc1nnc([C@@H]2CC(F)(F)CN2C(=O)c2ccoc2C)o1	4.8%	8.3	i	9.3%
COC(=O)NC1CCN(Cc2cccc(-c3ccc(SC)cc3)c2)CC1	/	-5.1	/	/
CN(C)C[C@@H]1CN(c2ncccn2)C[C@H]1NC(=O)c1cccc2[nH]ccc12	2.9%	17.5	i	9.9%
CNC(=O)c1cc2cc(-c3c(C)noc3C)nc(-c3cccc(CO)c3)c2o1	-9.6%[87.6 µM]	-0.1	35.5µM*	71.8%[87.6 µM]
COC[C@@H]1CN(C(=O)c2cn3ccccc3n2)C[C@H]1c1nc(C)no1	2.4%	-3.6	20µM*	1.3%
